Two molecules from PubChem BioAssay (EPA / NIEHS) can be followed below.

Read-out in test [1]: Pyruvate Dehydrogenase Kinase 4 (PDK4), PDK4 (gene 5166)
The experiment in a line: LTEA_HepaRG_PDK4: Life Technologies and Expression Analysis (LTEA) Assay for Pyruvate Dehydrogenase Kinase 4 (PDK4) using HepaRG (AID 2283525). Conditions: mRNA level, 48 h; actives raise or lower the signal. In outline: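 HepaRG (human liver line), 48 h chemical exposure, 8-pt half-log CRC top 100 uM, 0.5% DMSO vehicle, duplicates. Readout: TaqMan qRT-PCR of PDK4 mRNA, housekeeping-normalized; gain/loss fit relative to DMSO baseline.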

Read-out in test [2]: NAD(P)H dehydrogenase [quinone] 1 (NQO1), NQO1 (gene 1728)
The experiment in a line: LTEA_HepaRG_NQO1: Life Technologies and Expression Analysis (LTEA) Assay for NAD(P)H dehydrogenase [quinone] 1 (NQO1) using HepaRG (AID 2283526). As to conditions: mRNA level, 48 h; actives raise or lower the signal. In outline: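 In this assay, gene expression is read by qRT-PCR after 48 h exposure of HepaRG cells to eight concentrations (max 100 uM, half-log) in 0.5% DMSO. Each chemical runs in duplicate, and activity is scored relative to vehicle.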

Read-out in test [3]: Nuclear factor erythroid 2-related factor 2 (Homo sapiens) (UniProt Q16236)
The test is described as follows: LTEA_HepaRG_NFE2L2: Life Technologies and Expression Analysis (LTEA) Assay for Nuclear factor erythroid 2-related factor 2 (NFE2L2) Transcription Factor using HepaRG (AID 2283527).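 Also: TaqMan qRT-PCR transcript level normalised to ACTB GAPDH and POLR2A housekeeping genes.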 Conditions: mRNA level, 48 h; actives raise or lower the signal. The procedure, abridged:
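HepaRG, 48 h dosing, 8-pt half-log series from 100 uM in 0.5% DMSO, duplicates. Read-out: NFE2L2 mRNA by qRT-PCR (ACTB/GAPDH/POLR2A normalization). Bidirectional curve fit vs DMSO baseline.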

Read-out in test [4]: succinate dehydrogenase complex iron sulfur subunit B (SDHB), SDHB (gene 6390)
The test is described as follows: LTEA_HepaRG_SDHB: Life Technologies and Expression Analysis (LTEA) Assay for succinate dehydrogenase complex iron sulfur subunit B (SDHB) using HepaRG (AID 2283528). As to conditions: mRNA level, 48 h; actives raise or lower the signal. The procedure, abridged: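 HepaRG cells (~100,000/well, plated 48 h) exposed in duplicate for 48 h in serum-free induction medium to 8-point half-log series from 100 uM in 0.5% DMSO; mRNA by qRT-PCR normalised to ACTB, GAPDH, POLR2A; bidirectional fit versus DMSO.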

Read-out in test [5]: Signal transducer and activator of transcription 3 (Homo sapiens) (UniProt P40763)
The test is described as follows: LTEA_HepaRG_STAT3: Life Technologies and Expression Analysis (LTEA) Assay for Signal transducer and activator of transcription (STAT3) using HepaRG (AID 2283529). As to conditions: mRNA level, 48 h; actives raise or lower the signal. The procedure, abridged:
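HepaRG, 48 h exposure, 8-pt half-log series (top 100 uM), 0.5% DMSO vehicle, duplicates. Readout: STAT3 transcript by Fluidigm qRT-PCR, housekeeping-normalized; bidirectional fit vs DMSO baseline.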

Read-out in test [6]: solute carrier (SLCO1B1), SLCO1B1 (gene 10599)
The experiment in a line: LTEA_HepaRG_SLCO1B1: Life Technologies and Expression Analysis (LTEA) Assay for solute carrier (SLCO1B1) using HepaRG (AID 2283530). As to conditions: mRNA level, 48 h; actives raise or lower the signal. In outline: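 HepaRG, serum-free induction medium, 48 h dosing, 8-pt half-log from 100 uM, 0.5% DMSO vehicle, duplicates. Readout: SLCO1B1 mRNA, qRT-PCR, ACTB/GAPDH/POLR2A normalization; up or down fit vs DMSO.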

Read-out in test [7]: sulfotransferase 2A1 (SULT2A1), SULT2A1 (gene 6822)
The test is described as follows: LTEA_HepaRG_SULT2A1: Life Technologies and Expression Analysis (LTEA) Assay for sulfotransferase 2A1 (SULT2A1) using HepaRG (AID 2283531). Conditions: mRNA level, 48 h; actives raise or lower the signal. The procedure, abridged: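 Transcript levels of SULT2A1, quantified by qRT-PCR and normalized to three housekeeping genes, serve as the readout. Human HepaRG cultures receive test chemicals for 48 h at up to 100 uM in half-log steps, with 0.5% DMSO vehicle.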

Read-out in test [8]: Transforming Growth Factor (TGFA), TGFA (gene 7039)
The experiment in a line: LTEA_HepaRG_TGFA: Life Technologies and Expression Analysis (LTEA) Assay for Transforming Growth Factor (TGFA) using HepaRG (AID 2283532). As to conditions: mRNA level, 48 h; actives raise or lower the signal. The procedure, abridged: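 qRT-PCR read-out of TGFA transcript, normalized to three housekeeping genes, fitted bidirectionally against 0.5% DMSO baseline. Human HepaRG cultures received chemicals for 48 h at eight half-log concentrations, top 100 uM.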

Read-out in test [9]: Transforming Growth Factor (TGFB1), TGFB1 (gene 7040)
The test is described as follows: LTEA_HepaRG_TGFB1: Life Technologies and Expression Analysis (LTEA) Assay for Transforming Growth Factor (TGFB1) Transporter using HepaRG (AID 2283533). As to conditions: mRNA level, 48 h; actives raise or lower the signal. In outline: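 HepaRG, 48 h post-plating, switched to serum-free induction medium; chemicals 100 uM top, half-log, 8 pts, 0.5% DMSO, dup; 48 h exposure; RNA → Fluidigm TaqMan qRT-PCR; norm ACTB/GAPDH/POLR2A; bidirectional fit vs DMSO.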

Read-out in a further test: TIMP1, TIMP1 (gene 7076)
The test is described as follows: LTEA_HepaRG_TIMP1: Life Technologies and Expression Analysis (LTEA) Assay for TIMP1 using HepaRG (AID 2283534). As to conditions: mRNA level, 48 h; actives raise or lower the signal. In outline:
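Readout is TIMP1 mRNA level measured by qRT-PCR and normalized to three housekeeping genes. Human HepaRG cells were treated for 48 h in duplicate at eight concentrations up to 100 uM (0.5% DMSO); gain or loss fitted against DMSO.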

Read-out in test [10]: Tumor necrosis factor receptor 1 (TNFRSF1A), TNFRSF1A (gene 7132)
The experiment in a line: LTEA_HepaRG_TNFRSF1A: Life Technologies and Expression Analysis (LTEA) Assay for Tumor necrosis factor receptor 1 (TNFRSF1A) using HepaRG (AID 2283535). Conditions: mRNA level, 48 h; actives raise or lower the signal. The procedure, abridged: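 Read-out is TNFRSF1A transcript level by TaqMan qRT-PCR, normalized to three housekeeping genes, scored as gain or loss of signal versus 0.5% DMSO. Human HepaRG cells received test chemicals for 48 h at up to 100 uM (half-log series).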

Read-out in test [11]: Thyroid Hormone Responsive (THRSP), THRSP (gene 7069)
The experiment in a line: LTEA_HepaRG_THRSP: Life Technologies and Expression Analysis (LTEA) Assay for Thyroid Hormone Responsive (THRSP) using HepaRG (AID 2283536). Conditions: mRNA level, 48 h; actives raise or lower the signal. In outline:
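qRT-PCR read-out (Fluidigm TaqMan), housekeeping-normalized (ACTB/GAPDH/POLR2A). HepaRG, 48 h chemical exposure, 8-pt half-log series from 100 uM in 0.5% DMSO, duplicates. Bidirectional curve fit vs 0.5% DMSO baseline.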

Read-out in test [12]: Cellular tumor antigen p53 (Homo sapiens) (UniProt P04637)
The experiment in a line: LTEA_HepaRG_TP53: Life Technologies and Expression Analysis (LTEA) Assay for Tumor Protein P53 (TP53) using HepaRG (AID 2283537). As to conditions: mRNA level, 48 h; actives raise or lower the signal. In outline: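 Differentiated HepaRG cells in serum-free induction medium exposed 48 h in duplicate to 8 half-log concentrations, top 100 uM, 0.5% DMSO. TP53 mRNA by TaqMan qRT-PCR (Fluidigm), normalized to ACTB, GAPDH, POLR2A; fitted bidirectionally versus DMSO.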

Read-out in test [13]: UDP glucuronosyltransferase (UGT1A1), UGT1A1 (gene 54658)
The test is described as follows: LTEA_HepaRG_UGT1A1: Life Technologies and Expression Analysis (LTEA) Assay for UDP glucuronosyltransferase (UGT1A1) using HepaRG (AID 2283538). As to conditions: mRNA level, 48 h; actives raise or lower the signal. The procedure, abridged:
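mRNA induction or loss of UGT1A1, by TaqMan qRT-PCR, in duplicate HepaRG wells after 48 h exposure to half-log dilutions topping at 100 uM; DMSO (0.5%) served as baseline.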

Read-out in test [14]: UDP glucuronosyltransferase (UGT1A6), UGT1A6 (gene 54578)
The test is described as follows: LTEA_HepaRG_UGT1A6: Life Technologies and Expression Analysis (LTEA) Assay for UDP glucuronosyltransferase (UGT1A6) using HepaRG (AID 2283539). Conditions: mRNA level, 48 h; actives raise or lower the signal. In outline:
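HepaRG, 48 h post-plating switch to serum-free induction medium; chemical 48 h, 100 uM top, half-log x8, duplicate, 0.5% DMSO. Phenobarbital 1mM induction control. UGT1A6 mRNA by TaqMan qRT-PCR; gain/loss fit vs DMSO.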

Read-out in test [15]: X-box binding protein 1 (XBP1), XBP1 (gene 7494)
The experiment in a line: LTEA_HepaRG_XBP1: Life Technologies and Expression Analysis (LTEA) Assay for X-box binding protein 1 (XBP1) using HepaRG (AID 2283540). Conditions: mRNA level, 48 h; actives raise or lower the signal. In outline: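 Transcript levels of XBP1, measured by qRT-PCR and normalised to three housekeeping genes, were fitted bidirectionally relative to 0.5% DMSO controls. Human HepaRG cells received eight-point half-log dilutions from 100 uM for 48 h.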

Test [16] can be described thus: LTEA_HepaRG_LDH_cytotoxicity: Cytotoxicity Assessment in the Life Technologies and Expression Analysis (LTEA) Assay (AID 2283563; active = hit-call score of the fitted dose curve at least 0.9, where 1 is the maximum). In outline: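 Cells were thawed and plated for 48 h. Medium was then replaced with serum-free induction medium. Chemicals (8 half-log points, maximum 100 uM, 0.5% DMSO) were added in duplicate for 48 h, after which spent medium was assayed for LDH.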

A short description of test [17]: ATG_XTT_Cytotoxicity: Cytotoxicity Assessment in the Attagene TRANS-FACTORIAL HepG2 Assay (AID 2283584; active = hit-call score of the fitted dose curve at least 0.9, where 1 is the maximum). In outline: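 Cells: human HepG2, transiently transfected with MRTU reporter constructs. Exposure 24 h. Readout: XTT, cell number. Baseline/neg ctrl DMSO; loss-of-signal scored.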
A short description of test [18]: TOX21_p53_BLA_p2_viability: Viability Assessment in the Tox21 HCT-116 p53 Agonism Beta-lactamase Assay, Phase 2 (AID 2283591; active = hit-call score of the fitted dose curve at least 0.9, where 1 is the maximum;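 also: compound exposure lasted 16 h at 37 °C; actives lower the ATP signal meaning cytotoxicity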). In outline:
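HCT116 p53-bla cells, 4000/well, dosed after 5 h plating (217-fold dilution of DMSO stocks) and incubated 16 h at 37C. Viability taken as cellular ATP by CellTiter-Glo luminescence after 30 min RT; signal loss marks cytotoxicity.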

In test [19] the target is Cellular tumor antigen p53 (Homo sapiens) (UniProt P04637). The experiment in a line: TOX21_p53_BLA_p2_ratio: Tox21 HCT-116 p53 Agonism Beta-lactamase Assay, Ratio, Phase 2 (AID 2283592; active = hit-call score of the fitted dose curve at least 0.9, where 1 is the maximum). The procedure, abridged: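 Plated HCT116 p53-bla cells (4000/well) received compound after 5 h, then 16 h at 37C/5% CO2. CCF4-AM added, 2 h RT. Ratio of 460 to 530 nm emission taken as the p53 reporter signal.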

Molecules are shown by their SMILES. Records with an inconclusive call do not appear. Active and inactive are the calls of the source. The calls were made as follows, unless noted: active = hit-call score of the fitted dose curve at least 0.9, where 1 is the maximum; inactive = score below 0.9.

Cellular tumor antigen p53 (Homo sapiens), sequence (P04637 whole entry, looked up): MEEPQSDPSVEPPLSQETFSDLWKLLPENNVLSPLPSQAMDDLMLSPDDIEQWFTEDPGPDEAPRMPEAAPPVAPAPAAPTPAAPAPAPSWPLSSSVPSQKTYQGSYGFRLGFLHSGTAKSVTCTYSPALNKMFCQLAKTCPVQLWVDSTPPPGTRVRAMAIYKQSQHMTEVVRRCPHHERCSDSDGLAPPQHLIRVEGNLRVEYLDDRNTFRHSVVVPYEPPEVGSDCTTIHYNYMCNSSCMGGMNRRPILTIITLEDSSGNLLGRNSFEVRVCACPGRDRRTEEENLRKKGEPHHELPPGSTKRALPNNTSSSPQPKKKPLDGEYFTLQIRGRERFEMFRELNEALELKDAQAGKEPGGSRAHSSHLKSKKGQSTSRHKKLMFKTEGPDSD
Signal transducer and activator of transcription 3 (Homo sapiens), sequence (P40763 whole entry, looked up): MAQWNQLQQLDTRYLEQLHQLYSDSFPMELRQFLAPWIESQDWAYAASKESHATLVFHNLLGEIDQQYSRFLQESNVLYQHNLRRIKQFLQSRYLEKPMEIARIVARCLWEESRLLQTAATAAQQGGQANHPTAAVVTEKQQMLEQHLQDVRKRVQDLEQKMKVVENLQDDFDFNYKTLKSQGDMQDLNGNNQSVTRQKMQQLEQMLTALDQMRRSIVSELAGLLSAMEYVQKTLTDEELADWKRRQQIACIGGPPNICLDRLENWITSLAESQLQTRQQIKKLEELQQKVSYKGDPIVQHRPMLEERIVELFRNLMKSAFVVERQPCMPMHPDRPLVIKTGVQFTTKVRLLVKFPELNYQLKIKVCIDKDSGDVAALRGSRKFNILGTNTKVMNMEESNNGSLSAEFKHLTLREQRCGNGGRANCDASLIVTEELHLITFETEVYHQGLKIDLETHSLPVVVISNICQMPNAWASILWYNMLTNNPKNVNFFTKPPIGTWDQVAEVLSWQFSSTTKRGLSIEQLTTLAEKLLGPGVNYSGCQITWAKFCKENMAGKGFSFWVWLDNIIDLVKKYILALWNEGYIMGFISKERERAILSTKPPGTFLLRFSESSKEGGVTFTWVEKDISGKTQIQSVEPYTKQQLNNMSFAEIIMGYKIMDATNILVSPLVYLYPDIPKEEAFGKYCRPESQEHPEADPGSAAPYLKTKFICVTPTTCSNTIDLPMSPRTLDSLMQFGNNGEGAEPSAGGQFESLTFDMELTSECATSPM
Nuclear factor erythroid 2-related factor 2 (Homo sapiens), sequence (Q16236 whole entry, looked up): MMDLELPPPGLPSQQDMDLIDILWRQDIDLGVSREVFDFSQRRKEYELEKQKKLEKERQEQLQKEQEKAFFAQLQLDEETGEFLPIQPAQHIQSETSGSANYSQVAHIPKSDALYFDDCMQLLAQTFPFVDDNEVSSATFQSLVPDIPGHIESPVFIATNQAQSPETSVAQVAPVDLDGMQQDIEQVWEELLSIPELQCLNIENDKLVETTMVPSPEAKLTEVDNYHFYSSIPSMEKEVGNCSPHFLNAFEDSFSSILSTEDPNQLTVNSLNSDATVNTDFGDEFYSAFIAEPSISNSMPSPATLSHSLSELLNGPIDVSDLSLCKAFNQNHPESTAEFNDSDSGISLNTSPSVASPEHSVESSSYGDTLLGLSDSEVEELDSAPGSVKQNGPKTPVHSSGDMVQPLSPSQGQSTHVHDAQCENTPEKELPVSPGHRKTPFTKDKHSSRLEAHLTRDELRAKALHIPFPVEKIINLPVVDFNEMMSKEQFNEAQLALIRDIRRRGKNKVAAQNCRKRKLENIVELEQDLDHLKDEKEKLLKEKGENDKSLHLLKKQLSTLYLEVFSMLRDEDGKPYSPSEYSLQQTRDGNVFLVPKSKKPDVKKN

Broadly, the AC50 is the midpoint of the concentration-response curve, whichever way the signal moves. Turning to `CCCCCCCCCCCCCCCS(=O)(=O)Oc1ccccc1`, the molecule was classed as inactive in test [1], in test [2], in test [3], in test [4], in [5] and in test [6]. For the same molecule, the outcome in test [7] is “inactive”; in test [8], “inactive”; in test [9] it was “inactive”; with TIMP1, TIMP1 (gene 7076), “inactive”; in [10], “inactive”; in test [11] it was “inactive”. For the same molecule, the result in [12], in test [14], in [15], in test [16], in test [17] and in test [18] was inactive. The result in test [19] was inactive. Besides, the AC50 in test [13] is 8.01 µM (active).
Turning to `ClC1=C(Cl)C(Cl)(Cl)C(Cl)=C1Cl`, the result in test [1], in test [2], in [4], in [5], in test [6] and in test [7] was inactive. Moreover, the outcome in test [8] is “inactive”; in [9], “inactive”; in the test with TIMP1, TIMP1 (gene 7076), “inactive”; in [10], “inactive”; in test [11] it was “inactive”; in test [12], “inactive”. In addition, the result in test [13], in test [14], in test [15], in test [16], in test [17] and in [18] was inactive. Moreover, in test [19], the result was inactive.
